52 compounds from ChEMBL document CHEMBL3988442, “University of Dundee, Small-Polar-MMV Screening Library” (2021) can be followed below.

The campaign covered roughly 48,000 compounds. About 13,000 (27%) showed an effect of 50% or more. This is one part of the list.

The test system of the test is Wolbachia pipientis. Put plainly: Anti-Wolbachia Cell-Based Screen. Type of test: functional. The settings on record: 5 µM. Further details: scale not given: in the data most compounds retested in dose-response had high values.
In the case of `COc1cccn(CC(=O)N(C)CCC2CCOCC2)c1=O`, the “Percent Effect” value is -97.94%. To `CCCc1nc(C(=O)NC(COC)c2ccnn2C)cs1` (configuration not stated) belongs 113.9%; to `CCN(C)c1ncnc2c1CCN(C(=O)c1cnccn1)CC2.O=C(O)C(F)(F)F`, 3.18%. To `CSCc1nc(CNC(=O)C2CCCN(CC(N)=O)C2)cs1` (configuration not stated) belongs -6.144%; to `COCCNC(=O)NCCCOC1CCCc2ccccc21` (configuration not stated), -3.457%; to `CN(Cc1cc(-c2ccccc2)no1)C(=O)CNS(C)(=O)=O`, -3.143%. The same measure for `COc1ccc(CN2C[C@@H](F)[C@@H](OCc3nc4cnccc4[nH]3)C2)cn1`: -7.55%; for `Fc1ccc(CN2CCCC3(CCN(Cc4ncc[nH]4)C3)C2)cc1F` (configuration not stated): 2.586%; for `CN(C)C(=O)CO[C@@H]1CC[C@H]2[C@H]1OCCN2C(=O)C1CCOCC1`: 4.998%.

Consider `CN(C)C(=O)C1CCN(C2CCN(CC3CCC3)CC2)CC1.O=C(O)C(F)(F)F.O=C(O)C(F)(F)F`, for which the “Percent Effect” value stood at 115.1%. To `O=C(C1CCC1)N1CCC2(CCCN2CC2CC2)CC1.O=C(O)C(F)(F)F` belongs 90.77%. To `O=C(Nc1cccnc1)Nc1cccc(CN2CCC(O)CC2)c1` belongs -1.395%; to `CC(=O)N1CCS(=O)(=O)[C@@H]2CCN(CC(C)C)CC[C@@H]21.O=C(O)C(F)(F)F`, -6.859%; to `O=C(NC1CC1)[C@@H]1CCO[C@@H]2CCN(CC3CCC3)C[C@@H]21.O=C(O)C(F)(F)F`, 20.69%. With `CC(=O)NCc1cccc(-n2ccnc2-c2cccc(C(=O)O)c2)c1`, the “Percent Effect” value is listed as -20.57%.

On to `O=C(CCCNC(=O)NCC1CCCO1)Nc1ccc(Cl)cc1` (configuration not stated), for which the “Percent Effect” value amounted to 100.3%. As for `Cc1ncsc1C(=O)NCCNc1cnccn1`, the “Percent Effect” value is recorded as 4.216%. To `CS(=O)(=O)CCCNC(=O)NC1CC(c2cccc(Cl)c2)C1` (configuration not stated) belongs -3.705%.

As to `CCc1ccccc1OCCCN(C)C(=O)C1CCCN1C(N)=O` (configuration not stated), the “Percent Effect” value is -6.634%. In the case of `C[C@@H](NC(=O)c1cccs1)c1onc(-c2cccnc2)c1C(=O)O.Cl`, the “Percent Effect” value is on record as -7.123%. To `Cn1ccnc1C(=O)N1CCC2(CCCN2CC2CC2)CC1.O=C(O)C(F)(F)F` belongs 5.734%.

With `Cc1cc(CN(C)Cc2csc(-c3ccc(C(C)C)cc3)n2)no1`, the “Percent Effect” value is -4.334%. To `CCc1ccc(CN2CCC(CNC(=O)c3ccc(C)nc3)C2)nc1` (configuration not stated) belongs 20.32%; to `Cc1cccc(C2CCCCCN2Cc2cn(C)nc2C)c1` (configuration not stated), 99.27%.

Regarding `CCc1noc(C2CCCCN2C(=O)c2nnc3ccccc3n2)n1` (configuration not stated), the “Percent Effect” value is listed as 13%. To `COc1ccc(CCC(=O)N2CCNCC2C(=O)N2CCCC2)cc1` (configuration not stated) belongs 99.9%; to `CCc1ccsc1C(=O)N1CCS(=O)(=O)CC1`, -3.186%; to `O=C1NCCCCC1NC(=O)N1CCCc2ccccc21` (configuration not stated), 0.9845%. On to `Cc1ccc(F)c(S(=O)(=O)NCc2cccc(N3CCOC3=O)c2)c1`, for which the “Percent Effect” value is -1.653%.

Consider `COCC1c2nnn(C)c2CCN1C(=O)Cc1ccc2c(c1)OCO2` (configuration not stated), for which the “Percent Effect” value is recorded as 20.75%.

In the case of `O=C(Cc1cccc(O)c1)N1CCCC(O)(CN2CCCC2)CC1` (configuration not stated), the “Percent Effect” value was found to be 146.3%. Turning to `O=C(CN1CCc2ccccc21)Nc1ccc(OC(F)F)cc1`, the “Percent Effect” value is -23.08%. The same measure for `O=C(c1cc(Cl)c2c(c1)OCCO2)N1CCCC(n2cncn2)C1` (configuration not stated): -4.605%. To `COCCN(C(=O)c1nc(-c2ccco2)sc1C)C1CC1` belongs 4.119%. The same measure for `O=C(Nc1c(N2CCCC2)cccc1N1CCCC1)c1cnsn1`: -3.532%.

On to `CC(C)C(C)NC(=O)Nc1ccc(F)c(C(N)=O)c1` (configuration not stated), for which the “Percent Effect” value is on record as 114.2%. For `Cc1nc(C2(NCc3c(C)nn(C)c3N3CCOCC3)CCC2)no1`, the “Percent Effect” value came to -14.17%. Turning to `CN(C)c1cc(C2CCCN2C(=O)c2noc3c2CCCC3)ccn1` (configuration not stated), the “Percent Effect” value was determined as 74.42%. Regarding `CCOCCN1CCN(Cc2nnc(-c3occc3C)o2)CC1`, the “Percent Effect” value turned out to be -3.196%. To `O=C1NC2(CCN(Cc3cccnc3)CC2)CC1c1ccncc1` (configuration not stated) belongs -17.77%; to `CC(C)CS(=O)(=O)CCNc1ncccn1`, -11.8%; to `Cc1ccc(C(=O)N2CC[C@H](N3CCOCC3)[C@H](CCCO)C2)cc1O`, -3.81%. The same measure for `Cc1cccc(CNCC2COC3(CCCC3)O2)c1C` (configuration not stated): -2.633%; for `O=C(CC1CC1)N1CCN(Cc2cccnc2)c2ncccc2C1.O=C(O)C(F)(F)F.O=C(O)C(F)(F)F`: 108.8%. For the compound `CCOc1ccccc1N1CCN(C(=O)NCc2cc[nH]n2)CC1`, the “Percent Effect” value is given as 100.3%. In the case of `CS(=O)(=O)N1C[C@@H]2COC[C@@H](CC(=O)N3CCCCO3)[C@@H]2C1`, the “Percent Effect” value is -9.378%.

As to `CC(C)(O)CN1CCN(C(=O)COCC(F)(F)F)CC1`, the “Percent Effect” value was 2.26%.

In the case of `c1ncn(CCNC2CCCN(Cc3noc(C4CC4)n3)C2)n1` (configuration not stated), the “Percent Effect” value is recorded as 10.95%. The same measure for `O=C(NCCCN1CCOCC1)c1cc(-c2ccccc2)[nH]n1`: 93.89%; for `Cc1nc2c(c(NCCc3nccs3)n1)CCN(CC1CC1)CC2`: 100.8%.

As to `CCn1cc(CNc2ccc3nccnc3c2)cn1`, the “Percent Effect” value is recorded as 0.1341%. The same measure for `CCN(C(=O)CN1CCC(c2ccccc2)C1)C1CC1` (configuration not stated): 4.674%.
